# Only some compounds are listed: those with a hit (about 1.7% of all), similar ones and a draw of the others.
# FPRL1 binder – ligands of human FPRL1, also counter-screen for FPR ligands; P25090; FPRL1-expressing cells, fluorescent ligand binding inhibition, flow cytometry; 0.3% of 24,000 active; inhibition, % (concentration not given with the values)
# LNCaP diff act – activators of LNCaP prostate cell differentiation. AID 795. side scatter shift, % at 10 µM. flow cytometry side scatter, 4 d. 0.56% of 24,000 active;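 active means side scatter shift above 30%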;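 further: androgen-responsive LNCaP prostate cancer cells in charcoal-stripped serum medium; higher shift means more granular cells and more differentiation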
# FPR ligand – binds the human formylpeptide receptor FPR | 0.74% of 24,000 active | inhibition, % (concentration not given with the values) | FPR-expressing cells, fluorescent ligand binding, flow cytometry | AID 440 | P21462
# Numbers stand for hits; i = inactive. Unless noted, no stated cut-off is given here; in the data, active means inhibition above about 30%; inconclusive means no clear call, values can overlap the other calls; inactive means below that.
SMILES,FPRL1 binder,LNCaP diff act,FPR ligand
C=CCOC(=O)C1=C(C)OC(N)=C(C(=O)OCC)C12C(=O)N(CC(N)=O)c1ccccc12 (stereo not drawn),i,i,i
O=C(COc1ccc2ccccc2c1)N1CCN(C2CCN(Cc3ccccc3)CC2)CC1,i,46,i
CC1=C(C(=O)OC(C)C)[C@]2(C(=O)N(CC(N)=O)c3ccccc32)C(C#N)=C(N)O1,50,i,i
CCCNS(=O)(=O)c1ccc(OCC(=O)N2CCN(Cc3ccccc3)CC2)cc1,i,i,i
C[N+]1(C)CCN(c2ccccc2)CC1,i,i,i
C[C@H]1CCCC(=O)CCCCCc2cc(O)cc(O)c2C(=O)O1,i,i,i

# Bioassay records deposited in PubChem by NMMLSC.
